# Source: PubChem BioAssay (National Center for Advancing Translational Sciences (NCATS))
# Most compounds without a hit are left out; they make up all but 5% or so of the library.
# TbPYK inhibitor = qHTS of Trypanosoma Brucei Inhibitors; TbPYK enzyme, Kinase-Glo Plus ATP luminescence, 45 min; Potency, µM (titrated, usually from 76.8 µM), for the others: at the highest dose activity, negative = inhibition, most hits filed as inhibitors; hit rate 0.12% among 410,000; note: potency is the fitted concentration of half-maximal effect; nearly all actives have a fitted effect of over 50% in size
#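 TbPYK + substrate in 50 mM TEA pH 7.2, 100 mM KCl, 10 mM MgCl2, 0.05% BSA, 0.01% Tween-20; cpd pinned; ADP 130 uM final; 45 min RT; Kinase-Glo Plus 10 min; luminescence endpoint.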
# HCMV inh = qHTS Assay for inhibitors of the human cytomegalovirus (HCMV) | HFF cells, HCMV-luciferase reporter, 72 h; hits give low values | activity change, negative = inhibition, % at 57.5 µM | hit rate 4.5% among 410,000 | AID 1259415, 2018; in the data active = activity change below about -60%; inconclusive = no clear call, values can overlap the other calls; inactive = above about -39%
#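 Two compound doses tested in HFFs infected with HCMV-luciferase, MOI 1 PFU/cell, 72 h at 37C. Lysate luminescence read with OneGlo; data normalized against buffer-only and 10uM Salinomycin inhibitor controls.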
# VACV Venus inh = qHTS for Stage-Specific Inhibitors of Vaccinia Orthopoxvirus: Venus Reporter Primary qHTS; Vaccinia virus Venus reporter expression, fluorescence; Potency, µM (top dose mostly 36.5 µM), for the others: top-dose activity change, negative = inhibition, actives largely listed as inhibitors; hit rate 0.46% among 330,000; calls by dose curve; tested in A549 cells; note: potency is the fitted concentration of half-maximal effect; nearly all actives have a fitted effect of over 30% in size
# LmPK inhibitor = qHTS Assay for Inhibitors of Leishmania Mexicana Pyruvate Kinase (LmPK). Q27686. purified LmPK, Kinase-Glo ATP luminescence, 1 h. Potency, µM (highest dose often 57.5 µM), for the others: top-dose activity change, negative = inhibition, actives largely listed as inhibitors. hit rate 0.37% among 290,000; note: potency is the fitted concentration of half-maximal effect
# Target sequence (Q27686 whole entry, looked up): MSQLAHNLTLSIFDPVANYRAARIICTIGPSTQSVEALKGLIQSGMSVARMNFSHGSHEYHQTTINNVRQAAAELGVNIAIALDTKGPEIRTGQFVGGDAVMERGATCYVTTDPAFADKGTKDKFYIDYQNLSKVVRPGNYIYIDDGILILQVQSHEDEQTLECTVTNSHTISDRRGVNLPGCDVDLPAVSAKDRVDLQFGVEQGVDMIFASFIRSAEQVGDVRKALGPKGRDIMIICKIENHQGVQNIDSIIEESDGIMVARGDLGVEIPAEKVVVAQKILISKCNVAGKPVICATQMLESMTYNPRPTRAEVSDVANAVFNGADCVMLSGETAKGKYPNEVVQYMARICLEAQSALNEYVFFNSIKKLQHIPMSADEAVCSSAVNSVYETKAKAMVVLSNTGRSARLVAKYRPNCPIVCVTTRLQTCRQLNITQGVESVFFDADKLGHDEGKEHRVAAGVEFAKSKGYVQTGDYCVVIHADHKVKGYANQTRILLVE
#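 In 50 mM imidazole pH 7.2 with 7 mM MgCl2, LmPK (0.1 nM) turned over PEP (0.5 mM) and ADP (0.1 mM) for 1 h at room temperature. Luciferase read-out of ATP.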
# Vaccinia mCherry = qHTS for Stage-Specific Inhibitors of Vaccinia Orthopoxvirus: mCherry Reporter Primary qHTS | Potency, µM (doses to about 36.5 µM), for inactives: at the highest dose activity change, negative = inhibition, most hits filed as inhibitors | Vaccinia virus mCherry reporter infection, fluorescence | AID 720579, 2013 | hit rate 0.63% among 310,000; calls by dose curve; tested in A549 cells; note: potency is the fitted concentration of half-maximal effect; nearly all actives have a fitted effect of over 35% in size
# Numbers without * were called inactive; i = inactive; ? = inconclusive; · = not tested or not shown; + = active, no number; ! = not confirmed by another sample; [ ] = another dose, or the depositor's remark. Unless noted, calls come from the whole dose curve; as a rule, active = well fitted curve in the direction sought with a large enough effect; inconclusive = small, poorly fitted or top-dose-only effect, or another doubt; inactive = no such curve, though single readings can be large; an effect the other way counts as inactive or inconclusive. % is set by controls: 0 for no effect and ±100 for the full control effect.
SMILES,TbPYK inhibitor,HCMV inh,VACV Venus inh,LmPK inhibitor,Vaccinia mCherry
N#CCSc1nnc(-c2ccc(S(=O)(=O)N3CCOCC3)cc2)n1CC1CCCO1 (stereo not given),8%,22,·,3%,·
CC(=C/c1ccccc1)/C=N/n1c(-c2ccco2)n[nH]c1=S,·,-24,·,-21%,·
c1ccc(CSc2ccc(-c3cccnc3)nn2)cc1,4%,3,1%,-6%,-2%
Cc1cc(NC(=O)CCl)nn1C,7%,?,?,-6%,?
CN(C)c1ccc(CN2CCCC(O)C2)cc1 (stereo not given),9%,-4,·,-1%,·
Cc1ccc2c(c1)nnn2C1CCN(S(=O)(=O)c2ccc3ccccc3c2)CC1,0%,-64*,-26%,4%,?
Cn1ncc(Br)c1NC(=O)Nc1ccc(OC(F)(F)F)cc1,7%,17,-7%,0%,i
Cc1ccc(C(C[N+](=O)[O-])c2c(N)n(C)c(=O)n(C)c2=O)cc1 (stereo not given),-10%,57,·,-2%,·
Cc1cc(N/N=C/c2ccc(O)cc2O)nc(-n2nc(C)cc2C)n1,-13%,?,?,1%,?
CCOC(=O)N1CCN(S(=O)(=O)c2cccc3cccnc23)CC1,3%,-9,1%,6%,·
O=C(NCC1CCCO1)c1onc(CSc2ccc(F)cc2)c1C(=O)O (stereo not given),3%,13,-11%,2%,i
CCn1nc(C)c(NC(=O)/C=C/c2ccc(OC)c(COc3ccc(Cl)cc3Br)c2)c1C,2%,-64*,-9%,0%,-11%
COc1cc(/C=C(/C(=O)c2cccs2)c2nc3ccccc3[nH]2)ccc1O,-4%,-99*,·,-6%,·
COc1ccc(C(=O)CC(=O)c2ccc(C(C)(C)C)cc2)cc1,-9%,13,-9%,·,-20%
CCC(C)C1NC(=O)C(NC(=O)C(CC(C)C)N(C)C(=O)C2CCCN2C(=O)C(C)O)C(C)OC(=O)C(Cc2ccc(OC)cc2)N(C)C(=O)C2CCCN2C(=O)C(CC(C)C)NC(=O)[C@H](C)C(=O)[C@H](C(C)C)OC(=O)CC1O (stereo not given in full),-8%,-97*,?,·,?
N#CN=c1snc(-c2ccccc2)n1-c1ccc(Br)cc1,·,·,?,·,3.2µM*
O=S(=O)(c1ccc(NC(=S)NC2CC2)cc1)N1CCOCC1,-4%,-40,-6%,-6%,i
O=C(N/N=C\c1c(O)ccc2ccccc12)c1ccc(O)cc1,4%,-98*,·,0%,·
COCCNC(=O)CCc1c(C)nc2c(c(C)nn2-c2ccc(C)cc2)c1C,-2%,-12,-6%,-1%,-11%
O=C(CNc1cc(S(=O)(=O)N2CCCC2)ccc1OCC(F)(F)F)Nc1cccc(C(F)(F)F)c1,-11%,-69*,?,-2%,?
COc1ccc(S(=O)(=O)c2cnc3ccc(OC)cc3c2N2CCC3(CC2)OCCO3)cc1,-10%,-74*,-22%,1%,-10%
Cc1ccc(NC(=O)c2ccccc2NS(=O)(=O)c2ccc(F)cc2)cc1S(=O)(=O)N1CCCCC1,7%,-98*,?,0%,?
N#C/C(=C\C=C\c1ccccc1)c1nc(-c2ccc(Cl)cc2)cs1,-6%,-60*,-9%,3%,i
Clc1ccc(OC2CCN(Cc3nc(CC4CC4)no3)CC2)cc1,1%,-6,-14%,1%,-19%
Cc1ccccc1NC(=S)NCCc1c[nH]c2ccccc12,-6%,-17,-7%,-5%,?
SMILES,TbPYK inhibitor,HCMV inh,VACV Venus inh,LmPK inhibitor,Vaccinia mCherry
CCC(=O)N1CCC1(C)C(=O)Nc1ccc2nc(C)ccc2c1 (stereo not given),-6%,-15,-7%,·,28%
CCOc1ccc(-n2c(CCc3ccccc3)n[nH]c2=S)cc1,3.2µM*,-31,-11%,?,-3%
CCOc1ccccc1Nc1cc(C)nc2ccc(C)cc12,0%,?,-17%,·,i
O=C(CSc1nccn1-c1ccc(Cl)cc1)Nc1cccc2ccccc12,6%,?,-15%,·,-1%
CCCCCN1C(=O)Cn2c(nc3ccccc3c2=O)C1C (stereo not given),6%,3,·,-2%,·
COc1ccc(-n2ccnc2SCC(=O)Nc2ccc(F)cc2F)cc1,4%,-91*,-20%,·,-4%
CCOc1ccc(NC2=C(Cl)C(=O)N(Cc3ccccc3)C2=O)cc1,1%,114,-5%,5%,-12%
O=C(CSc1nnnn1C1CC2CCC1C2)Nc1ccnc2ccccc12 (stereo not given),3%,-76*,?,1%,·
Cn1c(C(=O)N2CCN(c3nc4ccccc4s3)CC2)cc2sccc21,6%,-74*,·,-4%,·
COc1cccc(-n2nc(C(=O)NCC3CCCO3)c3ccccc3c2=O)c1 (stereo not given),-8%,34,·,0%,·
O=C(O)c1cccc2c1-c1ccc([N+](=O)[O-])cc1C2=O,-2%,22,-4%,·,-3%
O=c1cc(-c2cccc(F)c2)[nH]c2ccccc12,-10%,-77*,?,12%,i
CC1(C)N=C(SCC(=O)Nc2ccc(Cl)cc2)C(c2ccccc2)=N1,-3%,-80*,·,1%,·
CCC(C)NC(=O)Nc1ccc(F)c(Cl)c1 (stereo not given),-1%,-62*,-3%,0%,4%
CC1(C)N=C(SCC(=O)Nc2ccc(Cl)cc2)C(c2ccc(Cl)cc2)=N1,-2%,-13,·,4%,·
CC(C)Cn1c2c(c(O)c(C(=O)Nn3c(Cc4ccccc4)nc4ccccc4c3=O)c1=O)CCCC2,-7%,-27,2%,-3%,i
CCn1cc(CN2CCN(C)C(CCO)C2)c2ccccc21 (stereo not given),-2%,-24,3%,-1%,i
Cc1cc(C)c(-c2csc(NC(=O)c3n[nH]c(=O)c4ccccc34)n2)c(C)c1,1%,-73*,-12%,1%,-13%
O=C(COC(=O)c1ccc2c(=O)n3c(nc2c1)CCC3)Nc1ccc(OC(F)F)cc1,8%,73,-21%,1%,-14%
CN(C)CCNC(=O)c1cccc2nc3c(ccc4ccccc43)nc12,-2%,-96*,11µM*,·,?
CC(NC(=O)/C(C#N)=C/c1ccc([N+](=O)[O-])o1)c1ccccc1 (stereo not given),4%,-101*,74%,1%,5%
CC(CS(=O)(=O)c1ccccc1[N+](=O)[O-])N1CCOCC1 (stereo not given),2%,-81*,·,-7%,·
CCOC(=O)c1c(NC(=S)Nc2ccc(OCC)cc2)sc2c1CCN(C)C2,-23%,-9,-4%,5%,-15%
